The source of these data is PubChem BioAssay (NCI).

What all share (assay): NCI-60 one-dose screen, 48 h (100 = growth as untreated, 0 = no growth, -100 = all killed)
Holding throughout (conditions): 10 µM unless noted

Assay [1] concerns NCI-H23 lung.
Assay [2] concerns NCI-H226 lung.
Assay [3] has as its system NCI-H322M lung.
The subject of assay [4] is HOP-62 NSCLC.
Assay [5] deals with NCI-H460 lung.
In assay [6] the test system is HOP-92 NSCLC.
In assay [7] the test system is NCI-H522 lung.
The test system of assay [8] is A549/ATCC NSCLC.
The subject of assay [9] is 786-0 renal.
Assay [10] relates to COLO 205 colon.
The subject of assay [11] is DU-145 prostate.
In assay [12] the test system is K-562 leukemia.
The test system of assay [13] is MALME-3M melanoma.
Assay [14] concerns MDA-MB-231 breast.
Assay [15] relates to RXF 393 renal.
In assay [16] the test system is SF-268 CNS.
Assay [17] relates to SF-295 CNS.
Assay [18] has as its system SF-539 CNS.
Assay [19] deals with UACC-257 melanoma.
Assay [20] concerns M14 melanoma.

The structures appear in SMILES notation. Compounds without any hit were thinned out: in the full panel of roughly 83,000, 20% have a hit.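 Interpretation: 100, growth as untreated; towards 0, rising growth inhibition; 0, no net growth; 0 to -100, cell death. Compounds scoring below 10 were considered active.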 A number with no mark means an inactive call. Calls of active or inactive are those of the source.

In the case of `COc1ccc2c(O)c(/C=C3\N=Nc4ccccc43)oc2c1C[C@H]1CCNC[C@H]1F`, the growth in assay [1] is 46.8%; in assay [2], 60.6%; in assay [3] it was 73.4%; in assay [4], 53.6%; in [5] it was 29.8%; in [6] it was 38.6%. Further, the growth in assay [7] was 46.7%; in assay [8], 34.4%; in assay [9], 57.8%; in [10] it was 0.564% (active); in [11] it was 51.1%; in assay [12], 37.4%. The growth was 42.3% in assay [13]; 47.8% in assay [14]; 59.9% in assay [15]; 77.2% in [16]; 66.9% in assay [17]; 57.4% in assay [18]. Besides, the growth in [19] was 52.2%; in assay [20], 28.7%.

Regarding `CS(=O)(=O)Nc1cncc(-c2ccc3ncnc(Nc4ccc(F)c(Cl)c4)c3c2)c1`, the growth in assay [1] was 33.1%; in [2] it was 55.7%; in assay [3], 10.5%; in assay [4] it was 40.1%; in assay [5] it was 61.9%; in assay [6] it was -4.23% (active). Further, the growth is 8.87% (active) in assay [7]; 43.1% in [8]; 62% in assay [9]; 32.5% in assay [10]; 36.5% in [11]; 35.3% in assay [12]. For the same compound, the growth was 44.1% in assay [13]; 54.6% in assay [14]; 24.9% in [15]; 41.5% in assay [16]; 44.5% in assay [17]; 32.5% in assay [18]. Moreover, the growth in assay [19] was 35.2%; in assay [20], 52.5%.

Regarding `O=C(Nc1cccnc1Nc1ccc(Cl)cc1)c1cn(Cc2ccc(F)cc2)nn1`, the growth in assay [1] was 99.4%; in assay [2] it was 94.2%; in assay [3], 98.5%; in assay [4], 112%; in [5], 107%; in assay [6] it was 102%. In addition, the growth in assay [7] is 91.1%; in assay [8], 103%; in [9] it was 86.9%; in assay [10], 124%; in [11], 106%; in [12], 108%. In addition, the growth is 117% in [13]; 83.9% in assay [14]; 98.7% in assay [15]; 103% in assay [16]; 96.6% in [17]; 94.5% in [18]. In addition, the figures for the growth in assay [19] and in assay [20] were 105% and 101%, respectively.

In the case of `COC1=CC(c2ccc[nH]2)=N/C1=C\c1[nH]c(C)c(CC(=O)OCc2ccccc2)c1C`, the growth was 6.16% (active) in assay [1]; 10.5% in [2]; 25.9% in assay [3]; 1.96% (active) in assay [4]; 7.86% (active) in assay [5]; -16.8% (active) in assay [6]. Moreover, the growth in assay [7] is -33.4% (active); in assay [8] it was 5.03% (active); in assay [9] it was -23.7% (active); in [10] it was -4.75% (active); in assay [11], 20.8%; in assay [12], 2.58% (active). The growth was -67.9% (active) in assay [13]; -13.6% (active) in assay [14]; -26.7% (active) in assay [15]; 9.87% (active) in [16]; -50.1% (active) in assay [17]; -4.33% (active) in [18]. In addition, the growth in [19] is -25% (active); in assay [20], -55.9% (active).

Take `O=C(O)c1cn(C2CC2)c2cc(N3CCN(C(=O)N/N=C/c4ccccc4)CC3)c(F)cc2c1=O`: the growth in assay [1] is 97.1%; in [2] it was 88%; in assay [3] it was 100%; in assay [4] it was 107%; in assay [5], 109%; in assay [6], 89%. Moreover, the growth in assay [7] is 78%; in assay [8], 106%; in assay [9], 93.6%; in [10], 114%; in assay [11], 104%; in assay [12], 89.1%. The growth is 92.9% in assay [13]; 120% in assay [14]; 104% in assay [15]; 96.8% in [16]; 106% in assay [17]; 110% in assay [18]. The growth was 89.3% in assay [19] and 108% in assay [20].

As to `COc1cc(-c2nc3ccc(C)cc3[nH]2)ccc1OCC(=O)N=Nc1c(O)[nH]c2ccc(Cl)cc12`, the growth in [1] is 23.2%; in assay [2], 86.8%; in assay [3] it was 36.9%; in assay [4], 18.3%; in assay [5], -56.1% (active); in assay [6], 2.42% (active). For the same compound, the growth is 20.6% in assay [7]; 29.7% in assay [8]; -82.5% (active) in [9]; -15.9% (active) in assay [10]; 22.9% in [11]; -39.3% (active) in assay [12]. The growth in [13] is -26.9% (active); in assay [14], -61.6% (active); in [15], -40.7% (active); in assay [16], 31.4%; in [17] it was -7.5% (active); in assay [18] it was -80% (active). Moreover, the growth was 39.4% in [19] and 3.17% (active) in assay [20].

Take `NC(=O)c1c(NC(=O)c2ccc(Cl)cc2)sc2c1CCC(=O)C2`: the growth is 51.6% in [1]; 97.8% in [2]; 94% in assay [3]; 106% in assay [4]; 100% in [5]; 77.4% in [6]. The growth in assay [7] is 7.79% (active); in [8], 98.5%; in assay [9], 94.3%; in assay [10], 75.9%; in [11] it was 98.6%; in assay [12] it was 13.9%. Also, the growth in assay [13] is 92.7%; in [14], 86.3%; in assay [15], 56.7%; in assay [16], 47.5%; in assay [17] it was 96.2%; in assay [18], 43.2%. The growth in assay [19] is 91.6%; in [20], 51.5%.

Consider `Clc1nn2c(Cn3cnc4c(NCc5ccccc5)ncnc43)nnc2c2ccccc12`, for which the growth was 53.6% in assay [1]; 42.5% in [2]; 21% in assay [3]; 37.9% in assay [4]; 34% in assay [5]; 5.22% (active) in [6]. The growth is 43.7% in assay [7]; 40% in [8]; 40% in [9]; 35.1% in assay [10]; 36.7% in assay [11]; 42.7% in [12]. The growth in assay [13] was 27.8%; in [14], 26.6%; in assay [15], 39%; in assay [16], 41.9%; in [17], 63.2%; in [18], 50.7%. In addition, the results for the growth in assay [19] and in [20] were 39.1% and 19.7%, respectively.

In the case of `Cc1cccc(NC(=O)CSc2nc3ccc([N+](=O)[O-])cc3[nH]2)c1`, the growth in assay [1] was 69.7%; in [2], 71%; in [3] it was 97.2%; in [4], 115%; in [5] it was 84.7%; in assay [6], 21%. Further, the growth in assay [7] was 61%; in assay [8] it was 82.7%; in assay [9] it was 84.8%; in assay [10], 90.1%; in [11], 85%; in assay [12], 66.5%. Further, the growth in assay [13] is 62.2%; in assay [14], 97.3%; in assay [15] it was 89%; in assay [16], 87.8%; in assay [17] it was 62.7%; in [18], 87.1%. For the same compound, the figures for the growth in [19] and in assay [20] were 70.9% and 79.9%, respectively.

Turning to `Cc1ccc(/C=C/C(=O)c2ccc(NC(=O)CSc3nc4c([nH]3)c(=O)n(C)c(=O)n4C)cc2)c(C)c1`, the growth is 57.9% in assay [1]; 47.2% in assay [2]; 71.3% in assay [3]; 20.4% in assay [4]; 24.5% in assay [5]; -35.2% (active) in assay [6]. Moreover, the growth in assay [7] was 32.5%; in [8], 33.6%; in assay [9], 36%; in assay [10] it was 84.8%; in assay [11], 40.1%; in assay [12], 55.9%. Moreover, the growth in assay [13] is 58.7%; in assay [14] it was 5.32% (active); in assay [15] it was -3.94% (active); in [16], 46.2%; in [17], 47.6%; in [18] it was 55.1%. For the same compound, the growth is 62% in assay [19] and 56.8% in assay [20].

Turning to `COc1cccc(NC(=O)c2cccc(C3CCc4c(cc(OC)c(OC)c4OC)O3)c2)c1` (stereo not given), the growth in [1] is 73.9%; in assay [2], 53.7%; in assay [3], 54.2%; in assay [4], 85.2%; in [5] it was 84%; in [6] it was 26.3%. Further, the growth in assay [7] is 53.1%; in assay [8], 70.8%; in [9] it was 86.6%; in assay [10] it was 80.2%; in assay [11] it was 79.6%; in assay [12], 35.6%. In addition, the growth in assay [13] is 72.7%; in assay [14], 32.2%; in [15] it was 88.9%; in assay [16] it was 91.2%; in assay [17] it was 70.9%; in assay [18], 92%. Besides, the growth is 78.1% in assay [19] and 56.9% in assay [20].

Regarding `COc1cccc(/C=C2\COc3ccc(O)cc3C2=O)c1`, the growth was 93.7% in [1]; 105% in assay [2]; 106% in assay [3]; 95% in [4]; 99.6% in assay [5]; 91.9% in assay [6]. Also, the growth is 56.1% in [7]; 87.4% in assay [8]; 78.3% in assay [9]; 97.9% in assay [10]; 89% in assay [11]; 5.52% (active) in [12]. The growth in assay [13] is 91.1%; in assay [14], 49.7%; in assay [15], 105%; in [16], 91.1%; in assay [17], 103%; in [18], 88.5%. In addition, the growth in assay [19] is 111%; in assay [20] it was 83.4%.

For the compound `COc1ccc(/C=C/C(=O)c2cc3c(N)c(C(=O)Nc4ccccc4C)sc3nc2C)cc1`, the growth was 36.1% in [1]; 53.3% in [2]; 35.7% in assay [3]; 32.6% in assay [4]; 1.23% (active) in [5]; 79.2% in assay [6]. Also, the growth in assay [7] was -28.4% (active); in [8], 20.1%; in assay [9] it was 21.3%; in [10] it was -30.3% (active); in assay [11], 13%; in assay [12] it was 15.3%. Moreover, the growth in assay [13] was 51.7%; in assay [14] it was 15.5%; in [15], -23.1% (active); in assay [16], 32.3%; in assay [17], 14.2%; in [18] it was -38.2% (active). Also, the values for the growth in [19] and in [20] were 64.8% and 3.29% (active), respectively.

For the compound `CCOC(=O)c1c(-c2ccccc2)n2c(=O)cc(C)c3c(O)c(O)cc1c32`, the growth in assay [1] was 66.2%; in [2], 84.6%; in assay [3] it was 50.3%; in [4] it was 39.4%; in [5], 20.3%; in assay [6] it was 47%. In addition, the growth in assay [7] is 66.2%; in assay [8] it was 43.1%; in assay [9] it was 62.7%; in assay [10], 86.9%; in assay [11] it was 76.9%; in assay [12] it was 53.4%. Besides, the growth in [13] is 64.7%; in assay [14], 76.3%; in assay [15], 76.3%; in [16], 52.2%; in assay [17], 59.9%; in assay [18], 75.7%. Also, the growth in [19] is 69.7%; in assay [20], 66.2%.
